Test results published in PubChem BioAssay AID651597 (National Center for Advancing Translational Sciences (NCATS), 2012).
Among all 1,100 compounds or so, about 390 (35%) were called active. About 30% were inconclusive and are not listed. The list shows a part of the results. Values without a mark were called inactive. Calls come from the whole dose curve; as a rule, active = well fitted inhibition curve with a large enough effect; inconclusive = small, poorly fitted or top-dose-only effect; inactive = flat fitted curve, though single readings scatter.

biological target: Luciferin 4-monooxygenase (Photinus pyralis) (UniProt P08659); assay: qHTS of Nrf2 Activators: Hit Validation in Secondary FLuc Assay; conditions: firefly luciferase inhibition counter-screen, luminescence; series mostly up to 57.5 µM; activity, negative = inhibition: at the top concentration; note: nearly all actives have a fitted effect of over 65% in size
How it was run: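 Counter-screen on purified firefly luciferase with ATP and D-luciferin at Km concentrations; compounds flagged if they inhibit the enzyme, indicating possible reporter stabilization rather than ARE activation.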
% is set by controls: 0 for no effect and ±100 for the full control effect; potency is the fitted concentration of half-maximal effect.

Structure (SMILES) | activity, negative = inhibition [%] | Potency
Cn1c(NCc2ccc3occc3c2)nc2cc(-c3cccc(C(F)(F)F)c3)sc2c1=O | -5.21 | –
CCOc1cc2c(c3c1C(c1ccccc1)N(S(=O)(=O)c1ccc(C)cc1)C3)C(=O)C=CC2=O (stereo not drawn) | – | 0.601 µM (active)
COc1ccc2oc3cc(Cl)ccc3c(=O)c2c1 | – | 1.69 µM (active)
COc1ccc(NC(=O)CSc2ccc(-c3ccco3)nn2)cc1OC | – | 15.1 µM (active)
Cc1cccc(CC2S/C(=N/N=C/c3ccco3)NC2=O)c1 (stereo not drawn) | -7.31 | –
O=C(CC1S/C(=N/N=C/c2ccco2)NC1=O)Nc1ccccc1 (stereo not drawn) | -0.127 | –
O=C(O)c1ccc(-n2ncc(Cl)c(Cl)c2=O)cc1 | 4.91 | –
c1cncc(-c2noc(-c3cccc4ccccc34)n2)c1 | – | 2.39 µM (active)
S=C(NNc1ccc2ccccc2c1)NC1CCCCC1 | – | 6.75 µM (active)
Oc1ccc(Br)cc1-c1cc(-c2ccco2)[nH]n1 | – | 16.9 µM (active)
Nc1c(C(=O)c2ccc(Br)s2)oc2ccccc12 | – | 2.69 µM (active)
C(=N\Nc1nc2ccccc2[nH]1)/c1c[nH]c2ccccc12 | – | 1.35 µM (active)
COCCNc1ccc(-c2nc(-c3ccco3)no2)cc1[N+](=O)[O-] | – | 0.478 µM (active)
Cc1c(C(=O)NCc2ccco2)oc2c(Cl)cccc12 | -3.49 | –
CCCNc1ccc(-c2nc(-c3ccco3)no2)cc1[N+](=O)[O-] | – | 0.169 µM (active)
O=C(Nc1ccc(F)cc1)c1sccc1SCc1cccc(C(F)(F)F)c1 | -4.78 | –
COC(=O)c1ccsc1NC(=O)CSc1nnnn1Cc1ccccc1 | -14.3 | –
O=c1oc2ccc(Br)cc2cc1-c1nc2ccccc2o1 | -2.54 | –
O=c1cc(-c2ccccc2)oc2ccc(Cl)cc12 | – | 0.849 µM (active)
c1ccc(Cc2c(-c3ccco3)nc3c4ccccc4ccn23)cc1 | – | 0.601 µM (active)
Fc1ccc2cc(-c3ccsc3)ncc2c1 | – | 1.69 µM (active)

Structure (SMILES) | activity, negative = inhibition [%] | Potency
CSc1nsc(SC)c1C(=O)Nc1ccc(C)cc1 | -30 | –
CCOC(=O)c1ccccc1N/C=C/C(=O)c1ccccc1 | – | 10.7 µM (active)
CCN1CCN(c2sc(S(C)(=O)=O)nc2S(=O)(=O)c2ccc(Cl)cc2)CC1 | 3.21 | –
Cc1ccsc1/C=N/N=C1\C(=O)Nc2ccccc21 | – | 3.38 µM (active)
Cc1cccn2c(=O)c(C=NCCO)c(NCc3ccco3)nc12 | -5.84 | –
O=C(Nc1nc2ccccc2[nH]1)c1ccc(Cl)c([N+](=O)[O-])c1 | – | 2.69 µM (active)
CCN(CC)CCNC(=O)C(Cl)=C1C(Cl)=C(Cl)C(Cl)=C1Cl | -0.406 | –
S=c1[nH]nc(-c2ccc(Cl)cc2)n1/N=C/C=C/c1ccco1 | – | 10.7 µM (active)
Oc1[nH]c2ccccc2c1N=NC(=S)N1CCOCC1 | – | 9.53 µM (active)
COc1ccc([N+](=O)[O-])cc1C1NN=C(c2ccccc2O)S1 (stereo not drawn) | – | 8.49 µM (active)
O=C1C(=Cc2cccc(F)c2)Cc2ccccc21 | – | 1.51 µM (active)
Fc1ccc2nc(Nc3nc4c(F)cc(F)cc4s3)sc2c1 | – | 6.75 µM (active)
COc1ccc(OC)c(NC(=O)C(C#N)=Cc2ccco2)c1 | – | 9.53 µM (active)
Cn1c(=O)oc2cc(NC(=O)CCl)ccc21 | 6.28 | –
CC(=O)OC1(C(C)=O)CCC2C3CC(C(F)(F)F)C4=CC(=O)CCC4(C)C3CCC21C (stereo not drawn) | -0.683 | –
Cc1ccc(S(=O)(=O)c2nc(S(C)(=O)=O)sc2N2CC(C)OC(C)C2)cc1 (stereo not drawn) | 8.48 | –
COc1ccc(-c2nnc3c4ccccc4c(C)nn23)cc1 | – | 7.57 µM (active)
Cc1ccc(S(=O)(=O)/N=C(/NNC(=O)c2cccc(Cl)c2)c2ccccc2)cc1 | – | 5.36 µM (active)
COc1ccccc1NC(=O)c1ccc(Cl)c(S(=O)(=O)NCc2ccco2)c1 | -25.3 | –
O=C(N/N=C/c1ccc(Br)s1)c1cccs1 | – | 6.75 µM (active)
C/C(=N\Nc1ccccn1)c1cccs1 | – | 2.39 µM (active)

Structure (SMILES) | activity, negative = inhibition [%] | Potency
COn1c(-c2ccccc2)nc2c1CCc1c-2no[n+]1[O-] | 0.412 | –
O=C(CC(=O)Nc1ccccc1[N+](=O)[O-])Nc1ccccc1[N+](=O)[O-] | 0.965 | –
O=C(Nc1nccc(-c2cccs2)n1)c1cccs1 | – | 10.7 µM (active)
CN1CCN(C(=O)/C=C/c2ccc([N+](=O)[O-])o2)CC1 | -3.66 | –
O=[N+]([O-])c1cc(Cl)cc(/C=N/Nc2nc3ccccc3s2)c1O | – | 13.5 µM (active)
Cc1csc(NC(=S)NC(=O)c2ccccc2)n1 | – | 2.13 µM (active)
Cc1cc(C)c2c(NC(=S)NC(=O)c3ccccc3)nn(C)c2n1 | 0.252 | –
O=C(N/N=C/c1ccco1)Nc1ccccc1 | – | 10.7 µM (active)
Cn1c(NC(=O)/C=C/c2ccccc2)cc(=O)n(C)c1=O | – | 8.49 µM (active)
Cc1nn2c(-c3ccccc3)nnc2c2ccccc12 | – | 10.7 µM (active)
Cc1ccc(Sc2cnn(-c3ccccc3)c(=O)c2Cl)cc1 | 0.573 | –
Fc1cccc2sc(Nc3nc4ccccc4s3)nc12 | – | 2.13 µM (active)
Oc1ccc(CNc2ccccc2O)cc1 | – | 12 µM (active)
N#Cc1ccccc1N/C=C/C(=O)c1ccc(Cl)cc1 | – | 0.12 µM (active)
NC(=O)N/N=C/c1ccccc1OC(=O)c1ccccc1Br | – | 10.7 µM (active)
O=C(/C=C/c1ccc(-c2ccccc2[N+](=O)[O-])o1)c1ccccc1 | – | 5.36 µM (active)
Cc1ccc([N+](=O)[O-])cc1NC(=S)NC(=O)c1ccco1 | 1.78 | –
Cc1ccc(S(=O)(=O)c2nc(S(C)(=O)=O)sc2N2CCCCC2C)cc1 (stereo not drawn) | 3.09 | –
C/C(=N\NC(=S)Nc1cccc(C)c1)c1ccco1 | – | 7.57 µM (active)
Cc1ccc(-c2nc(C=Nc3ccc(O)cc3)c(O)o2)cc1 | – | 2.69 µM (active)
O=C1Nc2cccnc2N(C(=O)CCl)c2ccccc21 | -2.21 | –
